# According to PubChem BioAssay (EPA / NIEHS):
# “And” between values parts separate entries of the source, which are not always exact repeats. Equal values may be shown once. Inconclusive results are not listed. Where a structure was tested more than once in an assay, its records may differ in their call. The source made the active and inactive calls. The calls were made as follows, unless noted: active = hit-call score of the fitted dose curve at least 0.9, where 1 is the maximum; inconclusive = response in the unintended direction; inactive = score below 0.9.
# Target: human Retinoic Acid Receptor beta (RARb), RARB (gene 5915) (UniProt P10826)
# Assay: ATG_RARb_TRANS: Attagene TRANS-FACTORIAL HepG2 Assay for human Retinoic Acid Receptor beta (AID 2283004)
# Conditions: not given
# In short: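 HepG2, transient MRTU transfection, NR–Gal4 chimera, 24 h treatment; RT-PCR plus CE fluorescence detection of reporter mRNA; gain of signal vs DMSO.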
# Sequence of human Retinoic Acid Receptor beta (RARb), RARB (gene 5915) (P10826 whole entry, looked up): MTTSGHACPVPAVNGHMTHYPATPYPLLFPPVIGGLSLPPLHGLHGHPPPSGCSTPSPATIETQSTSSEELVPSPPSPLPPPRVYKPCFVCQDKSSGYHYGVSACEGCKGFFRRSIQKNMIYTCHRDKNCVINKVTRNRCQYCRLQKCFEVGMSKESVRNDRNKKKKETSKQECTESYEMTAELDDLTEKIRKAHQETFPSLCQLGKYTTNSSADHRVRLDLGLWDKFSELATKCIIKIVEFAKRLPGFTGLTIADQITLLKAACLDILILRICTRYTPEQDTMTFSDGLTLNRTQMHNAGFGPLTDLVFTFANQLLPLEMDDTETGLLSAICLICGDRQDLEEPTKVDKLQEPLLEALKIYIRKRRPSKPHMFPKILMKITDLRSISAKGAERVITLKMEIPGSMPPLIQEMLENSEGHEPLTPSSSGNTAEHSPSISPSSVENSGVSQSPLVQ
Structure (SMILES),outcome,AC50
COC(=O)N(OC)c1ccccc1COc1ccn(-c2ccc(Cl)cc2)n1,inactive,
COc1ccc(C(c2ccc(OC)cc2)C(Cl)(Cl)Cl)cc1,inactive,
CN(C)C(=S)SSC(=S)N(C)C,inactive,
COC(=O)C=C(C)OP(=O)(OC)OC,inactive,
CC(C)C1(C)N=C(c2nc3ccccc3cc2C(=O)O)NC1=O (stereo not drawn),inactive,
O=C(Nc1ccccc1)Nc1ccnc(Cl)c1,inactive,
CO/C=C(/C(=O)OC)c1ccccc1Oc1cc(Oc2ccccc2C#N)ncn1,inactive,
CC1COC(Cn2cncn2)(c2ccc(Oc3ccc(Cl)cc3)cc2Cl)O1 (stereo not drawn),inactive,
CCCN(CCC)c1c([N+](=O)[O-])cc(S(N)(=O)=O)cc1[N+](=O)[O-],inactive,
Cc1ccc(-c2c(Cl)nc(C#N)n2S(=O)(=O)N(C)C)cc1,inactive,
CCCC1COC(Cn2cncn2)(c2ccc(Cl)cc2Cl)O1 (stereo not drawn),inactive,
OC(c1ccc(Cl)cc1)(c1cncnc1)c1ccccc1Cl (stereo not drawn),inactive,
CC(C)Oc1cc(-n2nc(C(C)(C)C)oc2=O)c(Cl)cc1Cl,,50 µM (active)
N#CC(CCc1ccc(Cl)cc1)(Cn1cncn1)c1ccccc1 (stereo not drawn),inactive,
O=C(O)COc1nc(Cl)c(Cl)cc1Cl,inactive,
COc1nc(NC(C)C)nc(NC(C)C)n1,inactive,
Fc1ccc(Oc2ccnc3cc(Cl)cc(Cl)c23)cc1,inactive,
COc1nc(C)nc(NC(=O)NS(=O)(=O)c2ccccc2CCC(F)(F)F)n1,inactive,
CON(C)C(=O)Nc1ccc(Cl)c(Cl)c1,inactive,
CC1=C(C(=O)Nc2ccccc2)SCCO1,inactive,

# Target: Retinoic acid receptor alpha (Homo sapiens) (UniProt P10276)
# Assay: ATG_RARa_TRANS: Attagene TRANS-FACTORIAL HepG2 Assay for human Retinoic Acid Receptor alpha (RARa) (AID 2283005);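 as to AC50: potency for increased reporter signal meaning RARa activation over DMSO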
# Conditions: not given
# In short: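 HepG2 transiently transfected with multiplex GAL4-UAS reporter units including a human RARa–GAL4 chimera; 24 h compound exposure. Reporter mRNA quantified by RT-PCR, 6-FAM labeling and capillary electrophoresis; gain of signal versus DMSO.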
# Sequence of Retinoic acid receptor alpha (Homo sapiens) (P10276 whole entry, looked up): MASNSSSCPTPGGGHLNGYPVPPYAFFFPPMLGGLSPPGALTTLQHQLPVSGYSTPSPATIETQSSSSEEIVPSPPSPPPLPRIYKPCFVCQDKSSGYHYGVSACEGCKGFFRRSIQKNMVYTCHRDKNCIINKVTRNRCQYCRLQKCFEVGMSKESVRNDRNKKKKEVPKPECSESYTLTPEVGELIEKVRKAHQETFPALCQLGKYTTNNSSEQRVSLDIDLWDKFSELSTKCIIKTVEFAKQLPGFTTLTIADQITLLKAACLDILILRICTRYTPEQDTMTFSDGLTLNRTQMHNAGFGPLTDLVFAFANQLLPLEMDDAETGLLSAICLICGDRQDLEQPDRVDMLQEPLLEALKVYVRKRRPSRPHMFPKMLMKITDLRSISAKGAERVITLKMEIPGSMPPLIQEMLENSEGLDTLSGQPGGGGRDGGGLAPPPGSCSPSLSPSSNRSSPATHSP
Structure (SMILES),outcome,AC50
COC(=O)N(OC)c1ccccc1COc1ccn(-c2ccc(Cl)cc2)n1,inactive,
COc1ccc(C(c2ccc(OC)cc2)C(Cl)(Cl)Cl)cc1,inactive,
COC(=O)C=C(C)OP(=O)(OC)OC,inactive,
CC(C)C1(C)N=C(c2nc3ccccc3cc2C(=O)O)NC1=O (stereo not drawn),inactive,
CO/C=C(/C(=O)OC)c1ccccc1Oc1cc(Oc2ccccc2C#N)ncn1,inactive,
CC1COC(Cn2cncn2)(c2ccc(Oc3ccc(Cl)cc3)cc2Cl)O1 (stereo not drawn),inactive,
CCCN(CCC)c1c([N+](=O)[O-])cc(S(N)(=O)=O)cc1[N+](=O)[O-],inactive,
Cc1ccc(-c2c(Cl)nc(C#N)n2S(=O)(=O)N(C)C)cc1,inactive,
CCCC1COC(Cn2cncn2)(c2ccc(Cl)cc2Cl)O1 (stereo not drawn),inactive,23 µM (active)
OC(c1ccc(Cl)cc1)(c1cncnc1)c1ccccc1Cl (stereo not drawn),inactive,
CC(C)Oc1cc(-n2nc(C(C)(C)C)oc2=O)c(Cl)cc1Cl,inactive,
N#CC(CCc1ccc(Cl)cc1)(Cn1cncn1)c1ccccc1 (stereo not drawn),inactive,
O=C(O)COc1nc(Cl)c(Cl)cc1Cl,inactive,
COc1nc(NC(C)C)nc(NC(C)C)n1,inactive,
CCCCNC(=O)OCC#CI,inactive,
Fc1ccc(Oc2ccnc3cc(Cl)cc(Cl)c23)cc1,inactive,
COc1nc(C)nc(NC(=O)NS(=O)(=O)c2ccccc2CCC(F)(F)F)n1,inactive,
CON(C)C(=O)Nc1ccc(Cl)c(Cl)c1,inactive,

# Read-out: not listed separately
# Assay: BSK_3C_Proliferation: Cell Proliferation Assessment in the BioMAP Diversity Plus: 3C Assay (AID 2283006; active = hit-call score of the fitted dose curve at least 0.9, where 1 is the maximum; inactive = score below 0.9;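 as to AC50: potency may reflect either rise or fall in cell number versus DMSO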)
# Conditions: primary human endothelial cells (HUVEC)
# In short: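 Proliferation of human vascular endothelial primary cells after 48 h dosing, quantified as SRB-stained protein at 560 nm relative to DMSO.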
Structure (SMILES),AC50,outcome
COC(=O)N(OC)c1ccccc1COc1ccn(-c2ccc(Cl)cc2)n1,2.34 µM (active),
C=CC1(C)OC(=O)N(c2cc(Cl)cc(Cl)c2)C1=O (stereo not drawn),,inactive
CN(C)C(=S)SSC(=S)N(C)C,7 µM (active),
CCCN(CCC)c1c([N+](=O)[O-])cc(S(N)(=O)=O)cc1[N+](=O)[O-],30.8 µM (active) [middle of 4 runs],
OC(c1ccc(Cl)cc1)(c1cncnc1)c1ccccc1Cl (stereo not drawn),25.3 µM (active),
CC(C)Oc1cc(-n2nc(C(C)(C)C)oc2=O)c(Cl)cc1Cl,27.5 µM (active),
N#CC(CCc1ccc(Cl)cc1)(Cn1cncn1)c1ccccc1 (stereo not drawn),14.1 µM (active),
C#CCOS(=O)OC1CCCCC1Oc1ccc(C(C)(C)C)cc1 (stereo not drawn),9.9 µM (active),
COc1nc(NC(C)C)nc(NC(C)C)n1,,inactive
Fc1ccc(Oc2ccnc3cc(Cl)cc(Cl)c23)cc1,24.4 µM (active),

# Target: Peroxisome proliferator-activated receptor gamma (Homo sapiens) (UniProt P37231)
# Assay: ATG_PPARg_TRANS: Attagene TRANS-FACTORIAL HepG2 Assay for human Peroxisome Proliferator-activated Receptor-gamma (PPARg) (AID 2283007)
# Conditions: not given
# In short: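 Read-out: reporter mRNA induction, detected by fluorescence after RT-PCR and capillary electrophoresis. Transiently transfected human HepG2 liver cells carrying a chimeric NR-Gal4 construct were dosed for 24 h; activity was fitted upward relative to DMSO.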
# Sequence of Peroxisome proliferator-activated receptor gamma (Homo sapiens) (P37231 whole entry, looked up): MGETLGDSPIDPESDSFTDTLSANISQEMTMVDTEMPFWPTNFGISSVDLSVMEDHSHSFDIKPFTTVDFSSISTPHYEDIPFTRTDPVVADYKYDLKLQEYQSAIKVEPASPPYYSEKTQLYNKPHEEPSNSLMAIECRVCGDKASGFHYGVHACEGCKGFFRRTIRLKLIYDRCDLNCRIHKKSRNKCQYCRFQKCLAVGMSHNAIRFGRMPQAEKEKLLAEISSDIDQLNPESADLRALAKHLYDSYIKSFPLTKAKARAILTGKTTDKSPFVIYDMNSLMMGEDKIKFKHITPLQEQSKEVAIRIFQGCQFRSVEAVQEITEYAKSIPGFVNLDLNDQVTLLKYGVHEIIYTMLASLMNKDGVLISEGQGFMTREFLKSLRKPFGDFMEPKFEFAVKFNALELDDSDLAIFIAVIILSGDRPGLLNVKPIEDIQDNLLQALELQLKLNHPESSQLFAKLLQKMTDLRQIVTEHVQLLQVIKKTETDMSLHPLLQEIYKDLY
Structure (SMILES),AC50,outcome
COC(=O)N(OC)c1ccccc1COc1ccn(-c2ccc(Cl)cc2)n1,0.592 µM (active),
COc1ccc(C(c2ccc(OC)cc2)C(Cl)(Cl)Cl)cc1,,inactive
C=CC1(C)OC(=O)N(c2cc(Cl)cc(Cl)c2)C1=O (stereo not drawn),37.6 µM (active) and 65.6 µM (active),inactive
Oc1ccccc1-c1ccccc1,28.3 µM (active),inactive
COC(=O)C=C(C)OP(=O)(OC)OC,,inactive
CC(C)C1(C)N=C(c2nc3ccccc3cc2C(=O)O)NC1=O (stereo not drawn),,inactive
O=C(Nc1ccccc1)Nc1ccnc(Cl)c1,50 µM (active),
CO/C=C(/C(=O)OC)c1ccccc1Oc1cc(Oc2ccccc2C#N)ncn1,,inactive
CC1COC(Cn2cncn2)(c2ccc(Oc3ccc(Cl)cc3)cc2Cl)O1 (stereo not drawn),,inactive
CCCN(CCC)c1c([N+](=O)[O-])cc(S(N)(=O)=O)cc1[N+](=O)[O-],,inactive
Cc1ccc(-c2c(Cl)nc(C#N)n2S(=O)(=O)N(C)C)cc1,9.32 µM (active),
CCCC1COC(Cn2cncn2)(c2ccc(Cl)cc2Cl)O1 (stereo not drawn),,inactive
OC(c1ccc(Cl)cc1)(c1cncnc1)c1ccccc1Cl (stereo not drawn),66.2 µM (active),
CC(C)Oc1cc(-n2nc(C(C)(C)C)oc2=O)c(Cl)cc1Cl,34.9 µM (active),
N#CC(CCc1ccc(Cl)cc1)(Cn1cncn1)c1ccccc1 (stereo not drawn),,inactive
C#CCOS(=O)OC1CCCCC1Oc1ccc(C(C)(C)C)cc1 (stereo not drawn),,inactive
O=C(O)COc1nc(Cl)c(Cl)cc1Cl,50 µM (active),
CNC(=S)S,,inactive
COc1nc(NC(C)C)nc(NC(C)C)n1,,inactive
CCCCNC(=O)OCC#CI,26.7 µM (active),inactive
Fc1ccc(Oc2ccnc3cc(Cl)cc(Cl)c23)cc1,,inactive
COc1nc(C)nc(NC(=O)NS(=O)(=O)c2ccccc2CCC(F)(F)F)n1,,inactive
CCNc1nc(Cl)nc(NC(C)C)n1,,inactive
CON(C)C(=O)Nc1ccc(Cl)c(Cl)c1,42.1 µM (active),inactive
CC1=C(C(=O)Nc2ccccc2)SCCO1,,inactive
